# Assay results reported in the supplement of paper PMC10981050.
# Where “and” joins values, the source holds several entries; their conditions need not be identical. Equal values may be shown once. Where a name gives a salt, the structure may show the parent alone.
# How the values were obtained:
# Assay in all cases: cell viability relative to vehicle control; higher = less cytotoxic
# Conditions in all cases: 10 µM
# K562 = tested on: K562
# In short: (§1)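 CRISPR-edited SRSF2 P95 mutant and isogenic wild-type clones of four leukaemia lines were screened against Selleck bioactive, kinase and epigenetic probe libraries, with identity-inconsistent compounds removed. Compounds were acoustically dispensed into 384-well plates at a single 10 µM dose, with 2000 cells in 50 µL medium per well. After 48 h, supernatant was removed and CellTiter-Glo luminescence was read. Viability was expressed as percent of the on-plate DMSO vehicle control, analysed in Genedata Screener.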
# MARIMO = tested on: MARIMO
# In short: as §1
# MOLM14 = tested on: MOLM14
# In short: as §1
# OCI-AML2 = tested on: OCI-AML2
# In short: as §1
SMILES,cell viability (K562; SRSF2 genotype: SRSF2 P95H/wt),cell viability (K562; SRSF2 genotype: SRSF2 wt/wt) [%],cell viability (MARIMO; SRSF2 genotype: SRSF2 P95H/wt) [%],cell viability (MARIMO; SRSF2 genotype: SRSF2 wt/wt) [%],cell viability (MOLM14; SRSF2 genotype: SRSF2 P95H/wt) [%],cell viability (MOLM14; SRSF2 genotype: SRSF2 wt/wt) [%],cell viability (OCI-AML2; SRSF2 genotype: P95H/wt) [%],cell viability (OCI-AML2; SRSF2 genotype: wt/wt) [%]
O=C1CCc2ccc(OCCCCN3CCN(c4cccc(Cl)c4Cl)CC3)cc2N1 [Aripiprazole (Abilify)],90.5% and 93%,93.2,86.8,80.1,86.5,98,47.1,75.5
OCCOc1ccc(/C(=C(/CCCl)c2ccccc2)c2ccccc2)cc1 [Ospemifene],101% and 99.5%,96.5,105,109,79.3,99.9,88.2,96.3
Cc1onc(-c2c(F)cccc2Cl)c1C(=O)N[C@@H]1C(=O)N2[C@@H]1SC(C)(C)[C@@H]2C(=O)O [Flucloxacillin sodium],96.6% and 89.9%,94.3,100,108,95.6,96.5,99.6,107
CC(NC(=O)Cc1cc(F)cc(F)c1)C(=O)NC1C(=O)N(C)c2ccccc2-c2ccccc21 (centres undefined),101% and 102%,108,99.7,94.5,105,104,105,107
O=C(O)[C@H]1O[C@@H](Oc2cc3oc(-c4ccc(O)cc4)cc(=O)c3c(O)c2O)[C@H](O)[C@@H](O)[C@@H]1O [Scutellarin],103% and 99.4%,96,100,104,102,105,101,109
CNC(=O)c1ccccc1Nc1cc(Nc2ccc(N3CCOCC3)cc2OC)ncc1C(F)(F)F,77.7% and 90%,82.8,38.6,35.2,11.4,11.4,21.3,26.5
CC(C)C[C@H](NC(=O)[C@@H](NC(=O)c1cccc(-c2ccccc2)n1)[C@@H](C)O)B(O)O,2.12% and 2.65%,3.78,0.85,2.98,0.49,0.44,0.41,2.11
CC(C)CCCC(C)CCCC(C)CCCCC(C)CCCC(C)CCCC(C)C (centres undefined) [Squalane],109% and 97%,108,105,106,103,108,103,100
CCOC(=O)/C=C/c1ccc(O)c(OC)c1 [Ethyl ferulate],98% and 104%,104,92,107,98,101,112,108
CCOC(=O)c1ccc(N2NC(=O)C(=Cc3ccc([N+](=O)[O-])o3)C2=O)cc1,95.6% and 99.7%,96,95.8,90.9,90.8,94.9,102,107
CC[C@@H]1C(=O)N(C)c2cnc(Nc3ccc(C(=O)NC4CCN(C)CC4)cc3OC)nc2N1C1CCCC1,1.43% and 2.65%,1.81,6.52,5.37,0.17,0.13,0.53,2.92
Clc1cccc(Cl)c1NC1=NCCN1 [Clonidine hydrochloride (Catapres)],98.5% and 103%,105,110,113,89.2,103,115,101
CN1CCC(=C2c3ccccc3CCn3c(C=O)cnc32)CC1 [Alcaftadine],102% and 104%,100,100,94.7,99.7,99.4,109,97.4
O=C(O)c1ccc2c3c1cccc3c(=O)n1c3ccccc3nc21,104% and 102%,102,107,106,96.6,99.9,104,97.5
Clc1ccc(C(c2ccccc2Cl)C(Cl)Cl)cc1 (centres undefined) [Mitotane],91.2% and 89.1%,87.6,83,106,90.8,84.8,93.7,107
CS(=O)(=O)c1ccc(C(=O)Nc2ccc(Cl)c(-c3ccccn3)c2)c(Cl)c1 [Vismodegib (GDC-0449)],93.4% and 96.9%,96.7,101,104,103,104,96,92.9
O=S1(=O)CCN(CN2CCS(=O)(=O)NC2)CN1 [Taurolidine],98.7% and 105%,108,104,111,103,105,123,97.5
N#CC[C@H](C1CCCC1)n1cc(-c2ncnc3[nH]ccc23)cn1,87.3% and 90%,97.7,78,91,68.8,82.6,60.7,57.9
Nc1ccn([C@@H]2O[C@H](CO)[C@@H](O)[C@H]2O)c(=O)n1 [Cytidine],101% and 86.3%,84.4,82.5,89.9,81,89.2,82.5,86.6

SMILES,cell viability (K562; SRSF2 genotype: SRSF2 P95H/wt),cell viability (K562; SRSF2 genotype: SRSF2 wt/wt) [%],cell viability (MARIMO; SRSF2 genotype: SRSF2 P95H/wt) [%],cell viability (MARIMO; SRSF2 genotype: SRSF2 wt/wt) [%],cell viability (MOLM14; SRSF2 genotype: SRSF2 P95H/wt) [%],cell viability (MOLM14; SRSF2 genotype: SRSF2 wt/wt) [%],cell viability (OCI-AML2; SRSF2 genotype: P95H/wt) [%],cell viability (OCI-AML2; SRSF2 genotype: wt/wt) [%]
C=C1CC[C@@H]2[C@](C)(CO)[C@H](O)CC[C@@]2(C)[C@@H]1C/C=C1/C(=O)OC[C@H]1O [Andrographolide],64.7% and 47.9%,59.5,20.5,19.6,11.1,6.73,23.4,22.4
COC1(c2sc3c(N4CCOCC4)nc(-c4cnc(N)nc4)nc3c2C)COC1,40.8% and 45.4%,40.3,47.9,38,26.3,24.1,4.68,16.4
Cc1nc(Nc2cnn(C3CCNCC3)c2)nc2c1N(C)C(=O)c1cc3ccccc3cc1N2C,56% and 67.5%,60.7,50.7,63.7,15.9,5.53,19.2,22
OC[C@@H](O)CN1CCN(c2ccccc2)CC1 [Levodropropizine],90.9% and 91%,83.9,85.1,96.5,92.5,91.6,94.5,96
COC(=O)C1=C(C)NC(C)=C(C(=O)OC2CCCN(Cc3ccccc3)C2)C1c1cccc([N+](=O)[O-])c1 (centres undefined) [Benidipine hydrochloride],77.9% and 79.1%,71.8,76.6,84.7,86.3,79.2,81.5,85.9
CN(C)C(=O)/C(C#N)=C/c1ccc(-c2nc3cnc4[nH]ccc4c3n2C2CCCCC2)o1,99.3% and 98.8%,98.6,80.9,89.3,49.5,71,71.5,71.5
CC1(C)S[C@@H]2[C@H](NC(=O)[C@H](N)c3ccccc3)C(=O)N2[C@H]1C(=O)O [Ampicillin sodium],99% and 108%,102,109,109,102,107,109,95.7
C#C[C@]1(O)CC[C@H]2[C@@H]3CCC4=CCCC[C@@H]4[C@H]3C(=C)C[C@@]21CC [Desogestrel],77.9% and 78.3%,78.7,75.4,81.7,71.4,79.9,61,63
CC1(C)CC[C@]2(C(=O)O[C@@H]3O[C@H](CO[C@@H]4O[C@H](CO)[C@@H](O)[C@H](O)[C@H]4O)[C@@H](O)[C@H](O)[C@H]3O)CC[C@]3(C)C(=CC[C@@H]4[C@@]5(C)CC[C@H](O[C@@H]6OC[C@H](O)[C@H](O)[C@H]6O)[C@@](C)(CO)[C@@H]5CC[C@]43C)[C@@H]2C1 [Akebia saponin D],107% and 101%,103,105,113,103,108,96.4,106
CC(C)(O[C@@H]1O[C@H](CO)[C@@H](O)[C@H](O)[C@H]1O)[C@H]1Cc2cc3ccc(=O)oc3cc2O1 [Nodakenin],101% and 107%,109,98.7,101,110,100,106,103
CCOC(=O)CCNc1cc(N2CCc3ccccc3CC2)nc(-c2ccccn2)n1,26.1% and 28.9%,27.6,25.8,27.4,30.4,24.4,28.8,25.8
Nc1cc(C(F)(F)F)c(-c2cc(N3CCOCC3)nc(N3CCOCC3)n2)cn1,30.2% and 37.9%,31.9,23.2,20.3,11.9,11,11.6,15.7
O=C(Nc1ncc([N+](=O)[O-])s1)c1ccccc1O [Tizoxanide],82% and 82.9%,88.8,90.3,94.2,96.9,100,91.2,96.1
CC(C)(C)C(O)/C=C/c1ccc2c(c1)OCO2 (centres undefined) [Stiripentol],105% and 95.5%,101,94.5,108,100,107,95.3,100
O=C(NOCC(O)CO)c1cc(Br)c(F)c(F)c1Nc1ccc(I)cc1F (centres undefined),81.1% and 89.7%,83.2,41.3,37.3,50.1,36.6,40.6,45
O=C[C@H](O)[C@@H](O)[C@H](O[C@H]1O[C@H](CO)[C@@H](O[C@H]2O[C@H](CO)[C@@H](O[C@H]3O[C@H](CO)[C@@H](O[C@H]4O[C@H](CO)[C@@H](O)[C@H](O)[C@H]4O)[C@H](O)[C@H]3O)[C@H](O)[C@H]2O)[C@H](O)[C@H]1O)[C@H](O)CO [Maltopentaose],101%,103,97.8,105,104,106,109,110
CCCC(CCC)C(=O)O [Valproic acid],95.5% and 98.3%,106,103,100,102,102,102,95.7
Cc1ccc(CN(CC(O)COc2cccc3[nH]ccc23)C(C)(C)C)cc1 (centres undefined),71% and 71.5%,66.8,67,76.8,68,74,83.4,86.2
Cc1ccc(NC(=O)C2(c3ccc4c(c3)OC(F)(F)O4)CC2)nc1-c1cccc(C(=O)O)c1 [VX-809 (Lumacaftor)],108% and 106%,112,115,113,109,106,106,122
